Bioassay records as filed in PubChem BioAssay.
Most compounds without a hit are left out; they make up all but 31% or so of the library.
CYP2C19 act – increases human CYP2C19 enzyme activity. activation factor at 5 µM. 96,000 tested, under 10 active. recombinant CYP2C19, luciferin-H EGE luminescence; active compounds read high; 0 = fully inhibited enzyme, 1 = untreated enzyme. P33261;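 active = activation factor of at least 2 at 5 µM in the primary screen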;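 note: 0 = wells with 2.5 mM tranylcypromine and 1 = vehicle-only wells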
CYP2C9 inhib – inhibitors of human CYP2C9 | P11712 | CYP2C9 Supersomes, luciferin-H conversion, luminescence | inhibition, % at 5 µM | 96,000 compounds, 20% hits | AID 777;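 active = blocking of liver enzyme CYP2C9 beyond about 50% at 5 µM, limit read from the data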
Target sequence (P11712 whole entry, looked up): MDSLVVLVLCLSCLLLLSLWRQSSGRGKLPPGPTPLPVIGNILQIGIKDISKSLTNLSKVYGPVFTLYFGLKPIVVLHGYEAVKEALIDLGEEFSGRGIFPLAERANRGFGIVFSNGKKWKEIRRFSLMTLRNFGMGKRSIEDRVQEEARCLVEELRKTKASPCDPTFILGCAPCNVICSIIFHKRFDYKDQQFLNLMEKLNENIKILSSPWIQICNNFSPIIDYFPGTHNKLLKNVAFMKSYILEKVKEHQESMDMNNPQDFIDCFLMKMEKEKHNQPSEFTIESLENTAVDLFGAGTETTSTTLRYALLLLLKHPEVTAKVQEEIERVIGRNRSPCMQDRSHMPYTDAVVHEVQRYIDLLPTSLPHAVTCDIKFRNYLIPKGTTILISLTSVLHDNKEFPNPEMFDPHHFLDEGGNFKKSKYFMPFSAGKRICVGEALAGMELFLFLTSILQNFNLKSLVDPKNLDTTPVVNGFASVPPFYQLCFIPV
CYP2C9 act – CYP2C9 (human) activation. P11712. recombinant CYP2C9, luciferin-H conversion, luminescence; active compounds read high; factor 1 = untreated enzyme, 0 = blocked. activation factor at 5 µM. 96,000 compounds, 1.4% hits. AID 1024;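 active = activation factor of 2 or more for CYP2C9 at a 5 µM dose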;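 note: 0 = sulfaphenazole-blocked wells and 1 = vehicle-only wells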
CYP2C19 inhib – human CYP2C19 inhibition; P33261; CYP2C19 Supersomes, luciferin-H EGE luminescence, 30 min; inhibition, % at 5 µM; 96,000 compounds, 21% hits; AID 778;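 active = CYP2C19 inhibition above a set limit at 5 µM in the primary screen, cut at about 50% in these data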;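 note: plate controls were negative control wells for no effect and 2.5 mM tranylcypromine positive control for full effect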
Numbers without * were called inactive.

Screening CCOc1ccc(-c2cn(CCC#N)cn2)cc1 returned CYP2C19 act 0.3, CYP2C9 inhib 41, CYP2C9 act 0.6 and CYP2C19 inhib 65*.
`CN1CCN(S(=O)(=O)c2ccc3c(c2)OCCO3)CC1` gave CYP2C19 act 0.5, CYP2C9 inhib -22, CYP2C9 act 1.2 and CYP2C19 inhib 46.
Screening COc1ccc(N2CCN(C(=O)CSc3ncccc3-c3nc4ccccc4[nH]3)CC2)cc1 returned CYP2C19 act 0.7, CYP2C9 inhib 24, CYP2C9 act 0.8 and CYP2C19 inhib 30.
`Cc1nnc(SCC(=O)Nc2nccs2)[nH]c1=O` gave CYP2C19 act 1, CYP2C9 inhib -12, CYP2C9 act 1.1 and CYP2C19 inhib 4.
Screening CCOC(=O)N1CCN(C(=O)CCc2c(C)nc3c(c(C)nn3-c3ccc(C)c(C)c3)c2C)CC1 returned CYP2C19 act 0.7, CYP2C9 inhib 49, CYP2C9 act 0.5 and CYP2C19 inhib 32.
Screening O=S(=O)(O)c1nnc2sc3ccccc3n12 returned CYP2C19 act 1.1, CYP2C9 inhib 16, CYP2C9 act 0.8 and CYP2C19 inhib -6.
O=C(COC(=O)C1=COCCO1)NCCCc1ccccc1 was read as CYP2C19 act 0.6, CYP2C9 inhib 17, CYP2C9 act 0.8 and CYP2C19 inhib 40.
Screening COc1cccc2cc(C(=O)N3CCN(c4ccccn4)CC3)c(=O)oc12 returned CYP2C19 act 0.7, CYP2C9 inhib 13, CYP2C9 act 0.9 and CYP2C19 inhib 34.
For O=C(Nc1ccc(Cn2cccn2)cc1)c1ccc(COc2ccccc2Br)cc1 the results were CYP2C19 act 1, CYP2C9 inhib 36, CYP2C9 act 0.6 and CYP2C19 inhib 4.
For O=C(C(Cl)Cl)N1c2ccccc2OCC1c1ccccc1 (stereo not drawn) the results were CYP2C19 act 0.2, CYP2C9 inhib 75*, CYP2C9 act 0.2 and CYP2C19 inhib 78*.
For O=C(Cc1cccs1)N1CCCC(c2nc3c(nnn3Cc3ccccc3Cl)c(=O)[nH]2)C1 (stereo not drawn) the results were CYP2C19 act 0.3, CYP2C9 inhib 91*, CYP2C9 act 0.1 and CYP2C19 inhib 66*.
`COc1ccc(C2CC(=O)N3CN(c4ccc(C)c(Cl)c4)CSC3=C2C#N)cc1OC` (stereo not drawn) gave CYP2C19 act 0.8, CYP2C9 inhib 96*, CYP2C9 act 0 and CYP2C19 inhib 21.
Screening CN1C(=O)C(O)(C2COC(C)(C)CC2=O)c2ccccc21 (stereo not drawn) returned CYP2C19 act 1.1, CYP2C9 inhib -20, CYP2C9 act 1.2 and CYP2C19 inhib -14.
For CCN(CC)S(=O)(=O)c1ccc(NC(=O)c2c(-c3ccccc3)noc2C)cc1 the results were CYP2C19 act 0.4, CYP2C9 inhib 46, CYP2C9 act 0.5 and CYP2C19 inhib 65*.
For c1ccc(OCCCc2nc(-c3cccnc3)no2)cc1 the results were CYP2C19 act 0.4, CYP2C9 inhib 35, CYP2C9 act 0.7 and CYP2C19 inhib 64*.
For O=C(COC(=O)c1cccnc1Nc1ccccc1F)NCCN1C(=O)CSC1=O the results were CYP2C19 act 0.2, CYP2C9 inhib 17, CYP2C9 act 0.8 and CYP2C19 inhib 84*.
`CCC(=O)Nc1cccc(NC(=O)c2ccc(C)c([N+](=O)[O-])c2)c1` gave CYP2C19 act 0.9, CYP2C9 inhib -19, CYP2C9 act 1.2 and CYP2C19 inhib 13.
`C=CCn1c(SCC(=O)NC2CCCCC2)nnc1C(C)NC(=O)c1cccs1` (stereo not drawn) gave CYP2C19 act 1.1, CYP2C9 inhib -14, CYP2C9 act 1.1 and CYP2C19 inhib -7.
`CSc1nc(C)c2c(n1)N(c1ccc(C(C)C)cc1)CC2` gave CYP2C19 act 1, CYP2C9 inhib 6, CYP2C9 act 0.9 and CYP2C19 inhib -5.
For CN(C)CCn1c(C(=O)Nc2ccccc2)cc2ccccc21 the results were CYP2C19 act 0.9, CYP2C9 inhib 1, CYP2C9 act 1 and CYP2C19 inhib 12.
Cc1ccc(-c2nc3ccccc3[nH]2)cc1NC(=O)/C=C/c1ccco1 was read as CYP2C19 act 0.5, CYP2C9 inhib 79*, CYP2C9 act 0.2 and CYP2C19 inhib 47.
For OC(COCc1cccs1)CN1CCN(c2ccccn2)CC1 (stereo not drawn) the results were CYP2C19 act 1, CYP2C9 inhib -10, CYP2C9 act 1.1 and CYP2C19 inhib 0.
CCOC(=O)Cc1cc(=O)[nH]c(/N=C(\N)Nc2ccc(C)cc2C)n1 was read as CYP2C19 act 0.8, CYP2C9 inhib 9, CYP2C9 act 0.9 and CYP2C19 inhib 16.
Screening CCn1c(NN)nc2sc3c(c2c1=O)CCC3 returned CYP2C19 act 0.3, CYP2C9 inhib 79*, CYP2C9 act 0.2 and CYP2C19 inhib 75*.
CC(C)OC(=O)CC12CN(C)CC(CC(=O)OC(C)C)(CN(C)C1)C2=O was read as CYP2C19 act 1.2, CYP2C9 inhib -10, CYP2C9 act 1.1 and CYP2C19 inhib -16.
For CCOC(=O)c1snc(C(=O)NC2CCCCC2)c1N the results were CYP2C19 act 0.8, CYP2C9 inhib 28, CYP2C9 act 0.7 and CYP2C19 inhib 16.
Cc1ccccc1C1CC(c2ccc(F)cc2)Nc2nc(N)nn21 (stereo not drawn) was read as CYP2C19 act 0.3, CYP2C9 inhib 84*, CYP2C9 act 0.2 and CYP2C19 inhib 69*.
For CCOc1ccc(NC(=O)C2CCC(N3C(=O)C4CC=CCC4C3=O)CC2)cc1 (stereo not drawn) the results were CYP2C19 act 0.5, CYP2C9 inhib 52*, CYP2C9 act 0.5 and CYP2C19 inhib 52*.
Screening c1ccc(CNc2nc3ccccc3[nH]2)cc1 returned CYP2C19 act 0.5, CYP2C9 inhib 2, CYP2C9 act 1 and CYP2C19 inhib 48.
`Cc1nnc(NC(=O)CCC(=O)NCc2ccco2)s1` gave CYP2C19 act 0.9, CYP2C9 inhib 1, CYP2C9 act 1 and CYP2C19 inhib 6.
`COc1cc2c(cc1O)CCN(C(=O)c1ccco1)C2C` (stereo not drawn) gave CYP2C19 act 0.3, CYP2C9 inhib 47, CYP2C9 act 0.5 and CYP2C19 inhib 65*.
COc1cccc(Nc2nc(-c3sc(NC(=O)c4ccco4)nc3C)cs2)c1 was read as CYP2C19 act 0.5, CYP2C9 inhib 72*, CYP2C9 act 0.3 and CYP2C19 inhib 47.
Screening CCCc1nc2sc3c(c2c(=O)n1N)CCC3 returned CYP2C19 act 0.3, CYP2C9 inhib -6, CYP2C9 act 1.1 and CYP2C19 inhib 74*.
Screening O=C(c1ccc(F)cc1)C1CCN(C(=S)Nc2ccccc2)CC1 returned CYP2C19 act 0.5, CYP2C9 inhib 42, CYP2C9 act 0.6 and CYP2C19 inhib 50.
For CCc1cccc(C)c1NC(=O)CSc1ncn[nH]1 the results were CYP2C19 act 0.8, CYP2C9 inhib 13, CYP2C9 act 0.9 and CYP2C19 inhib 17.
For CCCC(=O)NC(Nc1ccccc1F)C(Cl)(Cl)Cl (stereo not drawn) the results were CYP2C19 act 0.5, CYP2C9 inhib 57*, CYP2C9 act 0.4 and CYP2C19 inhib 53*.
`COc1ccc2[nH]c3c(N4CCN(Cc5ccc6c(c5)OCO6)CC4)ncnc3c2c1` gave CYP2C19 act 0.4, CYP2C9 inhib 82*, CYP2C9 act 0.2 and CYP2C19 inhib 58*.
Screening COc1cc2c(C(=O)N3CCN(C)CC3)c(C)oc2cc1Br returned CYP2C19 act 0.7, CYP2C9 inhib 5, CYP2C9 act 0.9 and CYP2C19 inhib 35.
